Assay outcomes from PubChem.
Shown is part of a subset that was picked to be rich in hits.
Tgondii IFNg: T. gondii growth inhibition with IFN-gamma, primary screen, cell-based. Toxoplasma gondii growth in IFN-gamma-treated host cells; hits give low values. activity change, negative = inhibition, % (no concentration beside the values). 3.8% of 69,000 active; in the data active = activity change below about -70%, passing the limit was not always enough;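 note: host cells are HeLa cells infected with Toxoplasma gondii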
Large screens that a line does not name were inactive; ! = not active in a repeat.

O=C(N[C@@H](CO)[C@H](O)c1ccc([N+](=O)[O-])cc1)C(Cl)Cl	none
Cc1oc(-c2cccc(C(F)(F)F)c2)nc1CN(C)Cc1cnc(N)nc1	none
Cn1c(CN2CCCCC2c2ccccn2)cc2cc(F)ccc21 (stereo not given)	none
CS(=O)(=O)N1[C@@H]2c3cccc(=O)n3C[C@H]1[C@H](CO)[C@H]2C(=O)NCc1ccc(F)cc1	none
C=C[C@@]1(C)CC(=O)[C@]2(O)[C@@]3(C)[C@@H](O)CCC(C)(C)[C@@H]3[C@H](OC(=O)CCN(C)C)[C@H](OC(C)=O)[C@@]2(C)O1	none
COc1ccccc1C(CCNS(=O)(=O)c1ccccc1)c1ccc2c(c1)OCO2 (stereo not given)	Tgondii IFNg -75
CCOc1ccccc1CNc1nc(-c2nnc(-c3ccc(OC)cc3)o2)nc2ccccc12	none
O=C(NC1CCN(c2cnccn2)CC1)c1ccccc1C1CCNC1 (stereo not given)	none
CCS(=O)(=O)N1CCn2c(CNC(=O)c3cccn3C)cnc2C1	none
COc1cccc(-c2ccc(C(=O)N3CCC4(CCCO4)CC3)o2)c1	none
CCN(CC)CCNC(=O)c1ccccc1I	none
CCc1ncc(C(=O)N(CC)Cc2c(F)cccc2Cl)cn1	none
O=C(NCc1nc(-c2ccncc2)n[nH]1)c1cccs1	Tgondii IFNg -94
Cc1ccc(S(=O)(=O)N2CCC3(CC2)Nc2cc(C)ccc2-n2cccc23)c(C)c1	none
O=C(O)C1CC=CCC1C(=O)NCc1ccc2c(c1)OCO2 (stereo not given)	none
COc1ccc(OC)c(S(=O)(=O)N2CCC3(CC2)Nc2ccc(C)c(C)c2-n2cccc23)c1	none
Cc1ccccc1N(CC(=O)NCCc1ccccc1)C(=O)c1ccc(N2CCCC2)nc1	none
COc1ccc(-c2nnc(-c3nc(Nc4cc(C)cc(C)c4)c4ccccc4n3)o2)cc1	Tgondii IFNg -101
CC(C)=CCc1c(O)cc2oc(C)cc(=O)c2c1O	none
COCCN1C(=O)CCc2cc(NC(=O)c3ccc4c(c3)OCO4)ccc21	none
Cc1nnsc1C(=O)Nc1ccc(-n2nc(C(F)(F)F)cc2C(F)(F)F)cc1	Tgondii IFNg -81
O=C(Nc1ccc(OC(F)(F)F)cc1Br)c1cnccn1	Tgondii IFNg -110
Cc1cnn(CC(=O)Nc2cccc(CCc3ccncc3)c2)c1	none
C[C@H]1CCCCO[C@@H](CN(C)Cc2ccncc2)[C@@H](C)CN([C@@H](C)CO)C(=O)c2cc(NS(=O)(=O)c3ccc(Cl)cc3)ccc2O1	none
Cc1ccc(C(=O)N2CC[C@@H]3OCC[C@]3(c3nnc(C)o3)C2)o1	none
Cc1cc(Cl)ccc1NC(=O)Cn1ncc2c(N3CCN(c4ccccn4)CC3)ncnc21	none
Nc1nc(Cl)nc2c1ncn2[C@H]1C[C@H](O)[C@@H](CO)O1	Tgondii IFNg -73.3!
CN1C(=O)c2cc(NC(=O)NCc3ccccc3)ccc2OC[C@@H]2O[C@H](CC(=O)NCC3CCCCC3)CC[C@@H]21	Tgondii IFNg -87
Cc1ccc(-n2nnc(C(=O)N3CCOCC3)c2N)cc1Cl	none
C[C@@H]1CN([C@@H](C)CO)C(=O)c2cc(NS(=O)(=O)c3ccc(Cl)cc3)ccc2O[C@@H](C)CCCCO[C@@H]1CN(C)Cc1ccncc1	Tgondii IFNg -113
Cc1ccc(S(=O)(=O)n2c(N)nc3ccccc32)cc1	none
Cc1ccc(/C=C2\CNC/C(=C\c3ccc(C)cc3)C2=O)cc1	Tgondii IFNg -86
CCn1c(C2CCCN(C(=O)c3cc(CC(C)C)no3)C2)n[nH]c1=O (stereo not given)	none
CCC(=O)c1ccc(OCC(O)CN2CCN(c3ccccc3)CC2)cc1 (stereo not given)	none
O=C(CN1CCN(Cc2ccccc2)CC1)N1CCCc2c1c(=O)oc1ccc(O)cc21	none
CC1Cc2ccccc2N1c1ncnc2c1nnn2Cc1ccccc1Cl (stereo not given)	Tgondii IFNg -94
COc1ccc(-c2ccccc2[C@@H]2[C@@H](C#N)N(C(=O)NC(C)C)[C@H]2CO)cc1	none
Cc1ccc(S(=O)(=O)Nc2cccc3c2O[C@H](CN(C)C(=O)Nc2ccc(C(F)(F)F)cc2)[C@@H](C)CN([C@H](C)CO)C3=O)cc1	none
CC(=O)N1CCC2(CC1)OC(=O)C(C)=C2C(=O)NCCCN1CCC(N2CCCCC2)CC1	none
CC(C)(C)OC(=O)N[C@H]1CCCCC/C=C\[C@@H]2C[C@@]2(C(=O)NS(=O)(=O)C2CC2)NC(=O)[C@@H]2C[C@@H](OC(=O)N3Cc4cccc(F)c4C3)CN2C1=O	none
CC(CN(C)C)CN1c2ccccc2Sc2ccccc21 (stereo not given)	none
CC(C)(C)c1ccc(C(=O)N2NC(=Nc3ccccc3)SC2(C)C)cc1	Tgondii IFNg -87
COc1ccc(-c2nc(Nc3cc(C)ccc3OC)c3ccccc3n2)cc1	none
O=C(NCCc1csc(-c2ccc(F)cc2)n1)C(=O)Nc1ccccc1	none
C=CC(=O)N1CCCC(c2nc(CCNC(C)=O)cs2)C1 (stereo not given)	none
CCS(=O)(=O)N1CCn2c(COc3cccnc3)cnc2C1C (stereo not given)	none
Cc1noc(-c2cc(=O)n(CC(=O)Nc3ccc(Cl)cc3)c3ccccc23)n1	none
O=C(NCCNc1ccc(Cl)cc1[N+](=O)[O-])c1cccnc1	none
O=C(NC1CCCCNC1=O)c1cn(S(=O)(=O)c2ccccc2)c2ccccc12 (stereo not given)	none
C[N+](C)(CCOc1ccccc1)Cc1ccccc1	none
CCCCN(CCCNc1nc(C(=O)OCC)nc2ccccc12)c1ccccc1	Tgondii IFNg -78
NCC1Cc2cc(-c3ccccc3OCCn3ccnc3)cc(Cl)c2O1 (stereo not given)	Tgondii IFNg -81
Cc1[nH]cnc1CN1CCC(=O)NCC1C (stereo not given)	none
Cc1cc(NC(=O)CCc2cn(C)c3ccccc23)n(Cc2cccnc2)n1	none
CCN1C[C@@H]2CCN(C(=O)NC3CCCC3)CC[C@H]2S1(=O)=O	none
CCCN(Cc1ccc(SC)cc1)C(=O)c1ccc2c(c1)nnn2C	none
COCCN1C(=O)CCc2cc(NS(=O)(=O)c3ccc(OC)c(OC)c3)ccc21	none
CCN(CC)C(=O)Sc1nc2cc(Cl)ccc2s1	none
Cc1oc(-c2ccccc2)nc1Cn1c(=O)cc(C(=O)N2CCOCC2)c2ccccc21	none
COC1COC2(CCN(S(=O)(=O)c3cn(C)cn3)CC2)C1 (stereo not given)	none
FC(F)(F)c1ccc(Oc2ncnc3c(-c4ccccc4)c(C(F)(F)F)sc23)cc1	Tgondii IFNg -71
CCN(C[C@@H]1[C@@H](c2ccccc2)[C@@H](CO)N1C(C)=O)C(=O)NC1CCCC1	none
Cc1nccn1C[C@@H]1CCc2c(c3ccccc3n2C)C1=O	none
CN1CCC(N(CCc2ccccc2)C(=O)c2cnc(N3CCCCC3)nc2)CC1	Tgondii IFNg -90
O=C(C[C@@H]1C=C[C@H](NC(=O)Cc2ccccn2)[C@@H](CO)O1)NCCc1ccncc1	none
Cc1cnc(CNC(=O)[C@H]2CC3C(CCN3S(C)(=O)=O)O2)cn1 (stereo not given in full)	none
CC(C)CNC(=O)c1nc2c(s1)CCN(C(=O)NCc1ccccc1)CC2	Tgondii IFNg -84
O=C(C[C@@H]1CC[C@@H]2[C@H](COC[C@@H](O)CN2C(=O)Nc2ccc(Cl)cc2)O1)NCC1CCCCC1	none
CCOC(=O)C1C(=O)Nc2nc3ccccc3n2C1c1ccc(OC)cc1 (stereo not given)	none
CS(=O)(=O)N1CCN(C2CCOCC2)CC(C(=O)O)C1 (stereo not given)	Tgondii IFNg -100
CCOC(=O)c1ccc(C(=S)N2CCCC2)cc1	none
Cc1cc(CN(C)C(=O)c2cccc(NCc3ccc(C)s3)c2)on1	none
NC(CC(=O)Nc1ccc(Oc2cc(F)c(F)cc2Br)cc1)C(=O)O (stereo not given)	none
CCc1ccc(CN2CCOC(CCNS(C)(=O)=O)C2)nc1 (stereo not given)	none
CS(=O)(=O)N1Cc2ccccc2C2(CCN(C3CCOCC3)CC2)C1	none
CN(C)C1CCN(C(=O)c2cnc(-c3noc4cc(-c5ccccc5)ccc34)s2)CC1	none
Cc1nn(C)c(C)c1-c1cc(C(=O)Nc2ccc(OCCN3CCCCC3)cc2)[nH]n1	none
C[C@H](CO)N1C[C@H](C)[C@@H](CN(C)C(=O)c2cc(-c3ccccc3)on2)OCc2cnnn2CCCC1=O	none
CCCCNC(=O)CCC1N=C2c3ccccc3N=C(SCc3ccc(C)cc3C)N2C1=O (stereo not given)	none
O=C(CSC(=O)c1ccco1)Nc1cc(C(F)(F)F)cc(C(F)(F)F)c1	none
